The results in this text go back to PubChem BioAssay.

The structures appear in SMILES notation. Values joined by “and” are separate entries in the source; they are usually repeats but may differ in a detail not shown here. Equal values may be shown once. Active and inactive are the calls of the source.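 The calls were made as follows, unless noted: active = compounds whose cell count with miR-34 switched on is under 0.7 times the count with it off; inactive = the rest.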

Test [1] is described as follows: liver-stage malaria parasite growth inhibition, primary screen, cell-based, HepG2, luciferase luminescence, HepG2 viability (AID 624349; in the data active = parasite load remaining mostly below about 12%, no sharp cut-off; inactive = mostly above about 10%;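 also: 100% = mean of DMSO negative control wells on the same plate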). Particulars: P. berghei liver stage in HepG2, luciferase luminescence, concentration not given here; parasite load remaining: stronger effect = lower value; viability: measured here: HepG2 viability without parasites.
Test [2] can be described thus: differential killing of epithelial or mesenchymal cells, primary screen, imaging, PC-3E GFP, TEM4-18 mCherry, co-culture (AID 1345086;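 active = compounds killing one labelled cell type while sparing the other, by normalised counts and ratio limits, not self-fluorescent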;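 as to all read-outs here: cells exposed to compound for 72 h before imaging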;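 as to red/green cell ratio (normalised): normalised mesenchymal count divided by normalised epithelial count so high means epithelial killing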). The conditions noted are these: imaging cell counts, at 1 µM; for red/green cell ratio (normalised): actives lie on both sides, counts scaled to control wells, 1 = unselective.
A short description of test [3]: sensitizers of A549 cells to miR-34 induction, primary screen, imaging, A549 dox-inducible miR-34, nuclei and caspase counts (AID 1347080). The conditions noted are these: A549 miR-34 inducible, Hoechst nuclei count, 48 h.
Test [4] is described as follows: survival rescue of mitochondrial mutant cells in low glucose, primary screen, MELAS cybrids, Rieske KO mouse fibroblasts, CellTiter-Glo (AID 1508586;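 active = mean z-score across replicates of 1.96 or higher in either the MELAS or the Rieske mutant cell line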;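 also: z relative to plate mean and SD of compound and empty wells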). For orientation: Cellular ATP, detected with luciferase, serves as a proxy for viable cell number.
Test [5] deals with NAD(+) hydrolase SARM1 (Homo sapiens) (UniProt Q6SZW1). The test is described as follows: SARM1 TIR NADase inhibitors, cell lysate, NAD-Glo luminescence (AID 1508614;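 active = compound whose remaining NAD level is above about 45 nM, limit read from the data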;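 also: higher remaining NAD means stronger inhibition of SARM1 NADase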). Particulars: SAM-TIR HEK293T lysate NADase, at 1 µM, stronger effect = higher value.
NAD(+) hydrolase SARM1 (Homo sapiens), sequence (Q6SZW1 whole entry, looked up, the tested form may be a part): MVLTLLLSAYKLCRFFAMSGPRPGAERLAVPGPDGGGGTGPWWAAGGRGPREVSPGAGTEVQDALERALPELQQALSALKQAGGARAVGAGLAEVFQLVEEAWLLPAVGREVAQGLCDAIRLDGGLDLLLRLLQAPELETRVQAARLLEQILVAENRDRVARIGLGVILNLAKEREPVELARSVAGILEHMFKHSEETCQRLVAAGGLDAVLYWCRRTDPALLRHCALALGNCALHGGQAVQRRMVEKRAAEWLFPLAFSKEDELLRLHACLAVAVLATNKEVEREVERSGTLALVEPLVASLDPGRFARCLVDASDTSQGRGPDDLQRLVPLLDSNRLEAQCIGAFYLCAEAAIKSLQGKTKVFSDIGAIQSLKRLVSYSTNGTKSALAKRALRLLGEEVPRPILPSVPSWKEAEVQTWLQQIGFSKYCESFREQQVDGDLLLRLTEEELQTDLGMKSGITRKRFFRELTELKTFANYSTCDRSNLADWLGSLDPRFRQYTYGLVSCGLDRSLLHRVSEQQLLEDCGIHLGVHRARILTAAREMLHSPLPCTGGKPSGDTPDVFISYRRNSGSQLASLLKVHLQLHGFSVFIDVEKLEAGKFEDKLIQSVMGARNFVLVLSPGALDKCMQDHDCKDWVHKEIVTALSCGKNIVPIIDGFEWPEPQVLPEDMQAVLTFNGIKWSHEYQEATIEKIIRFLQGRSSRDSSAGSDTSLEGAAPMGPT
For test [6], the target named is Mitogen-activated protein kinase 7 (Homo sapiens) (UniProt Q13164). The test is described as follows: ERK5 transactivation activators in reporter cells, primary screen, cell-based, HTS (AID 1508626;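 active = luciferase signal above three times the same-plate solvent-only control wells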;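 also: luciferase driven by Gal4-ERK5 fusion binding five Gal4 sites before minimal TATA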). The conditions noted are these: HeLa Gal4-ERK5 transactivation, 18 h, at 5 µM, stronger effect = higher value.
Mitogen-activated protein kinase 7 (Homo sapiens), sequence (Q13164 whole entry, looked up, the tested form may be a part): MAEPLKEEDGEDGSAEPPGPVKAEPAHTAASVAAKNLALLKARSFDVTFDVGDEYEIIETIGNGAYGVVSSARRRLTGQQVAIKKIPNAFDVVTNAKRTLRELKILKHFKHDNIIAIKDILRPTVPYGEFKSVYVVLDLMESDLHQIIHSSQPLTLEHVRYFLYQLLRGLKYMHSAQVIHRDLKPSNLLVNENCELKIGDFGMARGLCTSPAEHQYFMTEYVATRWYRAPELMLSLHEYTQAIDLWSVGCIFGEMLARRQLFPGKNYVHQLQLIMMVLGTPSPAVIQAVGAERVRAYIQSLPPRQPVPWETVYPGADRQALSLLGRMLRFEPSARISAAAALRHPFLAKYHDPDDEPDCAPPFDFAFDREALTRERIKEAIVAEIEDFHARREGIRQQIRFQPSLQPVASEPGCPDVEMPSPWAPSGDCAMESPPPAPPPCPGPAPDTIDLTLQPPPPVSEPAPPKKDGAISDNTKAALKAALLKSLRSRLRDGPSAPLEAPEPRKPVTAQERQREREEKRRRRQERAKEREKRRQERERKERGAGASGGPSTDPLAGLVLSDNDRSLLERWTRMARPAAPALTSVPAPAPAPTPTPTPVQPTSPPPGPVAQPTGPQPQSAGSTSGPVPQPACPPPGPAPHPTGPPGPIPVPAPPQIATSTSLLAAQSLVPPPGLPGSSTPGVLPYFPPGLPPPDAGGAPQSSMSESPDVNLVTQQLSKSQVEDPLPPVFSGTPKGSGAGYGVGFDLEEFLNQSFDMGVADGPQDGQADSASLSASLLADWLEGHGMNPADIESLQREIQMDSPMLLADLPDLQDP
The nature of test [7]: hESC survival regulators, cell-based (AID 493140; call rule not given here;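 also: cells exposed to compounds for four days before counting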). The conditions noted are these: human embryonic stem cell survival screen; stronger effect = higher value.
In test [8] the test system is Hepatitis C virus NS3 helicase. The test is described as follows: HCV NS3 helicase inhibitors, primary screen, biochemical, fluorescence polarization, LOPAC1280 library (AID 687035; in the data active = inhibition above about 37%). Particulars: Purified HCV NS3 helicase, Cy5-dT15 ssDNA binding fluorescence polarization; stronger effect = higher value; concentration not given here. On the technique in general: Fluorescence polarisation rises when a labelled molecule tumbles more slowly, as on binding a larger partner.

Test [9] in a line: Cy5 fluorescence quenching or enhancement artefacts, artefact control for HCV NS3 helicase inhibitor project, biochemical, LOPAC1280 (AID 687037; call rule not given here). Particulars: Cy5-DNA-NS3h complex fluorescence interference counterscreen. A general note: Counterscreens check selectivity or assay interference.
The nature of test [10]: phospholipid biosynthesis inhibitors in animal cells, primary screen, cell-based, LOPAC library, screen 4 (AID 1347384; call rule not given here). The conditions noted are these: phospholipid biosynthesis inhibition screen, at 10 µM.
A short description of test [11]: viability rescue of complex I mutant cybrids, primary screen, cell-based, galactose medium, ATP luminescence (AID 1645843;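 active = z-score of at least 1.8 in each of two replicates, scored against plate mean and spread of sample wells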;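 also: positive z means more ATP and so rescue of galactose-driven cybrid death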). Particulars: complex I mutant cybrid cells, 72 h, stronger effect = higher value.
Where [12] appears, read: measured here: epithelial PC-3E GFP cell survival.
Setting [13] is: measured here: mesenchymal TEM4-18 mCherry cell survival.
Where [14] appears, read: stronger effect = lower value, cell number ratio, induced over uninduced.
Where [15] appears, read: measured here: relative caspase fold change +Dox/-Dox.
The mark [16] stands for this setting: measured here: total cells with miR-34 induction, stronger effect = lower value.
Setting [17] is: measured here: total cells without miR-34 induction.
Setting [18] is: MELAS cybrid survival, CellTiter-Glo 48 h, stronger effect = higher value.
[19] abbreviates: Rieske KO mouse fibroblast survival, CellTiter-Glo 72 h.

The term viability denotes a read-out of living cells in per cent, often relative to untreated cells. Consider `O=[N+]([O-])O[C@@H]1CO[C@H]2[C@@H]1OC[C@@H]2O`, for which, in [1], the parasite load remaining was 73.3% (inactive). Besides, in test [1], the viability amounted to 93.9%. In addition, in test [2], the red/green cell ratio (normalised) is 1.19 (inactive). For the same compound, the normalised cell number in [2] (setting [12]) was determined as 1.15; in test [2] (setting [13]), 1.37. In addition, the fold change in test [3] (setting [14]) is 0.933 (inactive); in test [3] (setting [15]) it was 3.92. In addition, the cell count in test [3] (setting [16]) was 12300; in test [3] (setting [17]), 13200. Also, the z-score in test [4] (setting [18]) is -0.228 (inactive); in test [4] (setting [19]), 0.0347. Further, the remaining NAD in [5] is 12 nM (inactive). The luciferase signal in test [6] was 52 AU (inactive).
The term inhibition denotes the relative decrease from the control value, in per cent. Turning to `c1ccc(C2CN3CCSC3=N2)cc1` (stereo not drawn), the survival in [7] was 5.17 (inactive) and 92.1 (inactive). For the same compound, the parasite load remaining in [1] was 183% (inactive) and 71.5% (inactive). Moreover, the viability in [1] was 108% and 76.2%. Also, the inhibition in test [8] is -2% (inactive). In test [9], the fluorescence ratio (interference) was 1 (inactive). Also, the red/green cell ratio (normalised) in [2] is 1.29 (inactive) and 1 (inactive). Also, the normalised cell number in [2] (setting [12]) was 0.85 and 1.04; in test [2] (setting [13]), 1.1 and 1.05. Further, the fold change in [3] (setting [14]) is 0.894 (inactive) and 0.914 (inactive) and 0.823 (inactive); in test [3] (setting [15]), 2.54 and 0.996 and 1.2. For the same compound, the cell count in [3] (setting [16]) is 8980 and 9120 and 8770; in test [3] (setting [17]) it was 10000 and 9980 and 10700. For the same compound, in [10], the result was inactive. Further, the z-score in [4] (setting [18]) is 0.49 (inactive); in test [4] (setting [19]), 0.36; in test [11] it was 0.64 (inactive). Also, the remaining NAD in test [5] is 10 nM (inactive).
Consider `CCC(=O)Oc1ccc2c(c1)CCC1C2CC[C@@]2(C)C1CC[C@@H]2OC(=O)CC` (stereo partly drawn), for which the red/green cell ratio (normalised) in test [2] was 1.36 (inactive). For the same compound, the values for the normalised cell number in test [2] (setting [12]) and in test [2] (setting [13]) were 0.8 and 1.09, respectively. For the same compound, the fold change in test [3] (setting [14]) was 0.968 (inactive); in test [3] (setting [15]), 0.855. The results for the cell count in test [3] (setting [16]) and in [3] (setting [17]) were 8160 and 8430, respectively.
Regarding `N=C(N)c1ccc(N=NNc2ccc(C(=N)N)cc2)cc1` (tested in a mixture with another compound), the red/green cell ratio (normalised) in [2] was 0.86 (inactive). Moreover, the normalised cell number came out at 1.06 in [2] (setting [12]) and 0.91 in test [2] (setting [13]). In addition, the fold change in test [3] (setting [14]) was 0.828 (inactive) and 0.804 (inactive); in [3] (setting [15]), 1.35 and 1.21. The cell count in test [3] (setting [16]) was 6360 and 8020; in test [3] (setting [17]), 7680 and 9970. Besides, the z-score in test [4] (setting [18]) was 6.02 (active); in test [4] (setting [19]) it was 5.36. The remaining NAD in test [5] was 10 nM (inactive).
With `CN1CCN(C(c2ccccc2)c2ccc(Cl)cc2)CC1` (stereo not drawn), the survival in test [7] is 1.83 (inactive). The parasite load remaining in test [1] is 76% (inactive) and 58.1% (inactive). Further, the viability in test [1] is 93.1% and 88.3%. Also, in test [2], the red/green cell ratio (normalised) is 1.15 (inactive). Besides, the values for the normalised cell number in test [2] (setting [12]) and in test [2] (setting [13]) were 1.09 and 1.26, respectively. Further, the fold change in test [3] (setting [14]) is 0.825 (inactive) and 0.923 (inactive); in [3] (setting [15]) it was 1.22 and 0.572. Further, the cell count in [3] (setting [16]) is 7440 and 10400; in [3] (setting [17]) it was 9010 and 11300. The z-score in test [4] (setting [18]) is 0.513 (inactive); in test [4] (setting [19]) it was 1.23. Further, the remaining NAD in test [5] was 10 nM (inactive). Moreover, the luciferase signal in [6] was 100 AU (inactive).
Turning to `O=C(O)c1ccccc1`, the parasite load remaining in [1] is 29.9% (inactive). In [1], the viability stood at 83.9%. Also, the red/green cell ratio (normalised) in test [2] was 1.1 (inactive). Besides, the normalised cell number in test [2] (setting [12]) was determined as 1.23; in test [2] (setting [13]) it was 1.35. Also, the fold change in test [3] (setting [14]) is 0.957 (inactive) and 0.932 (inactive); in [3] (setting [15]) it was 0.544 and 1.69. Further, the cell count in [3] (setting [16]) is 8250 and 11300; in test [3] (setting [17]), 8620 and 12100. Moreover, the values for the z-score in test [4] (setting [18]) and in test [4] (setting [19]) were -0.248 (inactive) and -0.209, respectively. Moreover, the remaining NAD in test [5] was 10 nM (inactive). Moreover, the luciferase signal in test [6] is 36 AU (inactive).
Take `CCCCCOC(=O)Nc1nc(=O)n(C2O[C@H](C)[C@@H](O)[C@H]2O)cc1F` (stereo partly drawn): the red/green cell ratio (normalised) in [2] is 1.41 (inactive). The normalised cell number in test [2] (setting [12]) was found to be 0.48; in test [2] (setting [13]), 0.68. Further, the fold change in test [3] (setting [14]) is 0.954 (inactive); in [3] (setting [15]), 0.897. Besides, the cell count came to 8840 in [3] (setting [16]) and 9270 in [3] (setting [17]).
Regarding `O=c1[nH]cnc2c1ncn2C1O[C@H](CO)[C@@H](O)[C@H]1O` (stereo partly drawn), in [2], the red/green cell ratio (normalised) is 1.22 (inactive). The normalised cell number came to 0.83 in [2] (setting [12]) and 1.02 in test [2] (setting [13]). Besides, the results for the fold change in [3] (setting [14]) and in test [3] (setting [15]) were 0.943 (inactive) and 0.652, respectively. Moreover, the cell count turned out to be 8910 in test [3] (setting [16]) and 9440 in test [3] (setting [17]).
